Laboratory results taken from PubChem BioAssay AID2781 (National Center for Advancing Translational Sciences (NCATS), 2010).
Activity calls are given as the source filed them.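 How the source made its calls: active means compound whose NMR saturation transfer difference test with menin is positive, showing direct binding to the protein; inactive means the rest.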

Each compound was assayed against Menin (Homo sapiens) (UniProt O00255) (assay: Confirmation of Inhibitors Targeting the Menin-MLL Interaction in MLL Related Leukemias: NMR spectroscopy to verify direct binding of compounds to menin). Conditions: purified menin, NMR STD binding, 100 uM.
Menin (Homo sapiens), sequence (O00255 whole entry, looked up): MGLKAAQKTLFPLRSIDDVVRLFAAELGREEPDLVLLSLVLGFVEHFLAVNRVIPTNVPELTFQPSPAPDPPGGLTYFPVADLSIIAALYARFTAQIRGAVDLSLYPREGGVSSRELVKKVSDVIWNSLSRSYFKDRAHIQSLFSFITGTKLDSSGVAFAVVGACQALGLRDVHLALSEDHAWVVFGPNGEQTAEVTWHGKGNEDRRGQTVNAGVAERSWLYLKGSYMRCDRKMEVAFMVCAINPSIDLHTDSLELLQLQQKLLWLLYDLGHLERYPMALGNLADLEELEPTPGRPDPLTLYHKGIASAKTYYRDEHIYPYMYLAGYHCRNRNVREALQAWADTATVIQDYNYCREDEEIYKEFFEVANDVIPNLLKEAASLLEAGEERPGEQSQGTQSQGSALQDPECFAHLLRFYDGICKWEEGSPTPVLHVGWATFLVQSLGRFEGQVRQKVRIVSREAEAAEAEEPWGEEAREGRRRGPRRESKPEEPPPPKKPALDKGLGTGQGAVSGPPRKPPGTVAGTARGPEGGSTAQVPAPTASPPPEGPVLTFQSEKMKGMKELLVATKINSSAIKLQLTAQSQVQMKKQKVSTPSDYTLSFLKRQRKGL
Method in brief: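 Binding was checked by 600 MHz STD NMR in pH 7.5 phosphate buffer (50 mM phosphate, 50 mM NaCl, 1 mM DTT). Samples held 100 uM compound and 2.5 uM menin, alone or with 25 uM wild-type MLL peptide.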

SMILES | outcome
CC(=O)NC1C(=O)N(CCN2CCOCC2)c2ccc(Cl)cc21 (stereo not given) | inactive; negative
O=C(O)CSc1cc(NS(=O)(=O)c2ccc(Br)cc2)c2ccccc2c1O | inactive; negative
O=C(Nc1nnc(-c2ccccc2SCc2ccccc2)s1)Nc1ccccc1F | inactive; negative
COC(=O)c1ccccc1NC1=C/C(=N\S(=O)(=O)c2ccc(C(=O)O)cc2)c2ccccc2C1=O | inactive; negative
CCOc1ccc2c(c1)C(NC(C)=O)C(=O)N2CCN1CCOCC1 (stereo not given) | inactive; negative
COc1ccccc1C(=O)Nc1ccnn1C1CCN(CC2CC=CCC2)CC1 (stereo not given) | active; positive
Cc1sc2ncnc(NC3CCN(Cc4ccccc4)CC3)c2c1C | active; positive
CCNC(=S)N1CCN(c2nc(CC)nc3sc4c(c23)CCCC4)CC1 | inactive; negative
NS(=O)(=O)c1ccc(NC(=O)c2ccc(-c3ccccc3)cc2)cc1 | inactive; negative
COc1ccc2[nH]c3c(C)c4ccncc4c(C)c3c2c1 | inactive; negative
COc1cc(-c2ccc(-[n+]3nc(-c4ccccc4)nn3-c3ccc([N+](=O)[O-])cc3)c(OC)c2)ccc1-[n+]1nc(-c2ccccc2)nn1-c1ccc([N+](=O)[O-])cc1 | inactive; negative
O=C(Nc1ccc(F)c(Cl)c1)c1cc(-c2ccco2)on1 | inactive; negative
O=C(CSc1nc(O)cc(=O)n1-c1ccccc1)c1ccc(Br)cc1 | inactive; negative
Cc1cc(N/N=C/c2ccc(O)cc2)c2cccc(C)c2n1 | inactive; negative
CCOC(=O)c1cnc2ccc(OCC)cc2c1N1CCN(C)CC1 | active; positive
CCOC(=O)c1cnc2ccc(OC)cc2c1Nc1ccc(N2CCN(C)CC2)cc1 | inactive; negative
COc1ccc(Cn2nnnc2C(c2ccc3ncccc3c2)N2CCN(C3CCCCC3)CC2)cc1 (stereo not given) | active; positive
COc1ccc(S(=O)(=O)Nc2cc(SCC(=O)O)c(O)c3ccccc23)cc1 | inactive; negative
CNC[C@H](CC1CCCCC1)NC[C@H](Cc1ccccc1)NCCC12CC3CC(CC(C3)C1)C2 | inactive; negative
N#Cc1ccc(OCC(O)CN2CCN(C(c3ccccc3)c3ccccc3)CC2)cc1 (stereo not given) | active; positive
